# Measurements taken from PubChem BioAssay AID652010 (The Scripps Research Institute Molecular Screening Center, 2013).
# The whole screen tested about 370,000 compounds, of which about 4,100 (1.1%) were called active.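 The calls were made as follows: active = inhibition above the mean over all tested compounds plus 3 SD (cut at about 3.6% in these data); inactive = the rest.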 This excerpt belongs to a sample that is enriched for actives.
# Assay: DAX1 (NR0B1) inhibitors on StAR promoter, primary screen, cell-based, luminescence, SF-1 (NR5A1), full-length DAX-1 (AID 652010);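 also: 0% = DAX-1 cells with DMSO and 100% = cells lacking DAX-1 with DMSO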
# Details: HEK293T StAR-luciferase reporter, SF-1/DAX-1 repression relief; at 6.8 µM; stronger effect = higher value
row,Structure (SMILES),inhibition
1,COc1ccc(OCc2cc(C(=O)N3CCCC3)no2)c2ccccc12,6.04% (active)
2,O=C(NC1CCC1)c1ccc(C#Cc2cccc(F)c2)c[n+]1[O-],-2.3% (inactive)
3,CCC(CO)Nc1cccc2c1S(=O)(=O)N(Cc1cn(Cc3ccccc3C(F)(F)F)nn1)Cc1ccccc1O2 (stereo not drawn),0.53% (inactive)
4,COc1ccccc1Oc1ccc(N/C=C2/CCCC2=O)cc1,0.78% (inactive)
5,CNC(=S)N1N=C(c2ccccc2)CC1c1ccc(Br)cc1 (stereo not drawn),-0.46% (inactive)
6,Cc1ccc(Cc2c(-c3ccc(Cl)cc3)nc3c4ccccc4ccn23)cc1,-0.2% (inactive)
7,Nn1c(SCC(=O)Nc2cccc3ccccc23)nnc1-c1cc(-c2ccc(F)cc2)n[nH]1,-0.54% (inactive)
8,S=c1[nH]nc(/C=C/c2ccccc2)o1,-0.19% (inactive)
9,COc1cc(C2CC(=O)Oc3cc(OC)c(OC)c(OC)c32)cc(OC)c1OC (stereo not drawn),0.24% (inactive)
10,O=C(Nc1cc(-c2nc3ncccc3o2)ccc1Cl)c1ccco1,-1.38% (inactive)
11,Cc1ccnc(NC(=O)C(C)N2C(=O)c3ccccc3C2=O)c1 (stereo not drawn),-0.27% (inactive)
12,O=C(CSc1cccc[n+]1[O-])NCCCc1ccccc1,-0.54% (inactive)
13,O=C1NC(Nc2nc3ccccc3s2)(C(F)(F)F)C(=O)N1C1CCCCC1 (stereo not drawn),-1.98% (inactive)
14,COc1cccc(-c2cnc(OC(C)(C)C)nc2OC(C)(C)C)c1,-0.07% (inactive)
15,COC(=O)c1ccccc1-n1cc(COC(=O)NCCc2ccccc2)nn1,-0.35% (inactive)
16,COC(=O)[C@]12C[C@H](CC(=O)NCC34CC5CC(CC(C5)C3)C4)C(=O)N(Cc3ccc(Cl)cc3Cl)C1=C[C@H](COCc1ccccc1)O[C@@H]2C,-0.93% (inactive)
17,O=C(NC1CCCCCC1)C1CCN(C(=O)c2ccc(Cl)cc2)CC1,-1.38% (inactive)
18,CC1CCN(C(=S)c2ccc(-c3ccc(Cl)cc3Cl)o2)CC1,0.67% (inactive)
19,COc1ccc(CCOC2OC(CO)C(OC(=O)/C=C/c3ccc(O)c(OC)c3)C(O[C@H]3O[C@@H](C)[C@H](O)[C@@H](O)[C@H]3O)C2O)cc1O (stereo partly drawn),4.55% (active)
20,CCOC(=O)c1c(S(=O)(=O)Nc2cccc(Cl)c2)c(C)n(C)c1C,1.63% (inactive)
21,CCN(CC(=O)Nc1c(F)cccc1F)C(=O)c1ccc(-c2ccccc2)cc1,0.8% (inactive)
22,COC(=O)C1C(=O)c2c([nH]c(C(=O)OCCSC)c2C)CC1C (stereo not drawn),5.6% (active)

row,Structure (SMILES),inhibition
1,O=C(NCCc1cccc(F)c1)C1CCCN(c2nc3ccccc3s2)C1 (stereo not drawn),0.01% (inactive)
2,Cc1ccccc1OCC(=O)Nc1ccc2c(c1)ncn2C,4.8% (active)
3,O=C(CSc1nnc(-c2ccccn2)n1-c1ccccc1)Nc1ccc2cn[nH]c2c1,-1.05% (inactive)
4,COc1ccc(C(=O)COC(=O)C(O)c2ccccc2)c(OC)c1 (stereo not drawn),3.84% (active)
5,O=S(=O)(c1cccs1)N1CCCc2nc(-c3ccc(Br)cc3)ccc21,0.56% (inactive)
6,O=C(CCc1nnc2ccc(NCc3ccco3)nn12)Nc1cc(F)ccc1F,1.27% (inactive)
7,O=C(Oc1cccc(NC2=NS(=O)(=O)c3ccccc32)c1)c1ccncc1,0.31% (inactive)
8,O=C(c1cc(C2CCCCN2S(=O)(=O)c2ccccc2)on1)N1CCOCC1 (stereo not drawn),-1.39% (inactive)
9,CCNc1nc(-c2cc3ccccc3o2)cs1,4.18% (active)
10,CN(C)CCN(C(=O)C1=COCCO1)c1nc2ccc(Cl)cc2s1,4.61% (active)
11,Nn1c(SCC(=O)N2c3ccccc3Sc3ccccc32)nnc1-c1n[nH]c2c1CCC2,-0.89% (inactive)
12,CS(=O)(=O)N(CC(=O)N/N=C/c1ccccn1)c1ccc(Oc2ccccc2)cc1,-0.11% (inactive)
13,Nc1ccc(C(=O)Nc2ccccc2N)cc1,15.9% (active)
14,C=CCN1C(=O)[C@@H](CC(=O)NCC2CCCCC2)[C@]2(C(=O)OC)CCCCC=C12,0.53% (inactive)
15,COc1cc(C(C)=O)ccc1OC(=O)CN1C(=O)c2ccccc2C1=O,-0.4% (inactive)
16,N#Cc1c(NC(=O)C2CCCO2)sc2c1CCCCC2 (stereo not drawn),3.86% (active)
17,COc1cc(C=C(OC(C)=O)c2ccc3c(c2)OCO3)cc(OC)c1OC,-1.67% (inactive)
18,S=C(Nc1ccc(Cl)cc1Cl)N1CCCC1,2.27% (inactive)
19,COc1ccc2cc(C(=O)C3CCCN(C(=O)c4sc(C)nc4C)C3)ccc2c1 (stereo not drawn),0.57% (inactive)
20,CSc1ccccc1NC(=O)c1cc(Cl)sc1Cl,-0.22% (inactive)
21,Cc1ccccc1Nc1nc(N)nc(CSc2ccccc2)n1,6.39% (active)
22,COc1ccc(C(C#N)=C2C=CC(=NO)c3ccccc32)cc1,4.3% (active)

row,Structure (SMILES),inhibition
1,COc1ccc(-n2c(SCC(=O)Nc3ccc(C)c(Cl)c3)nc3ccccc3c2=O)cc1,-1.67% (inactive)
2,CCC(=O)Nc1ccc(C(=O)Nc2cc(C)on2)cc1,-0.34% (inactive)
3,N#Cc1ccc(-c2nc3cc(C#N)c(C#N)cc3nc2-c2ccccc2)cc1C#N,-0.36% (inactive)
4,CCOc1ccccc1-c1cc(C(=O)N/N=C(\C)c2cccnc2)c2ccccc2n1,1.24% (inactive)
5,Cc1nn(-c2ccccc2)c2c1C(c1cccc([N+](=O)[O-])c1)N(c1ccccc1)C(=O)N2 (stereo not drawn),-0.06% (inactive)
6,CC(=O)Nc1ccc(OC[C@@H](O)CN2CCC(C(O)(c3ccccc3)c3ccccc3)CC2)cc1,0.02% (inactive)
7,O=C(C1CCC(=O)N(C2CC2)C1)N1CCN(c2ccc(Cl)cc2)CC1 (stereo not drawn),-0.61% (inactive)
8,CCCS(=O)(=O)N1CCC(C(=O)NCCc2ccc(OC)c(OC)c2)CC1,0.15% (inactive)
9,Cn1c(-c2ccco2)nc2cc3ccccc3cc21,4.28% (active)
10,Cc1ccc(C)c(-n2ccnc2SCC(N)=O)c1,-0.07% (inactive)
11,COc1cccc2cc(C(C)N(CCCN3CCOCC3)C(=O)Nc3ccc(Cl)cc3)oc12 (stereo not drawn),-0.37% (inactive)
12,Cc1cccc(NC(=S)N2CCC(C(=O)c3ccc(F)cc3)CC2)c1,0.4% (inactive)
13,Cc1ccc(S(=O)Cc2ccc(C(=O)N3CCN(C4CCCCC4)CC3)o2)cc1 (stereo not drawn),5.98% (active)
14,CCN(C(=O)[C@@H](C1CC1)[C@@H](O)c1ccc2ccccc2c1)c1ccccc1,-0.4% (inactive)
15,Fc1cnc(N2CCOCC2)nc1NCc1ccccc1,0.22% (inactive)
16,COC(=O)[C@]12C[C@H](CC(=O)NCc3ccccc3)C(=O)N(Cc3ccccc3)C1=C[C@H](COCc1ccccc1)O[C@@H]2C,-0.43% (inactive)
17,C[C@H](C(=O)N(C)c1ccccc1)[C@@H](O)c1ccc(Cl)cc1,-0.7% (inactive)
18,Cc1cc(=O)[nH]c(SCC(=O)Nc2ccc(Cl)cc2C)n1,0.86% (inactive)
19,CCOC(=O)C1CSCCS(=O)(=O)N1Cc1ccc(Cl)cc1 (stereo not drawn),-1.28% (inactive)
20,CN1C(=O)C2CC(O)C(SC3CC4C(=O)N(C)C(=O)C4CC3O)CC2C1=O (stereo not drawn),0.64% (inactive)
21,Cn1c(SCC(=O)c2ccccc2)ncc(C(=O)Nc2ccc(F)cc2)c1=O,0.92% (inactive)
22,Cc1ccc(NC(=O)CC2C(=O)N(Cc3ccccc3)C(=S)N2NC(=O)c2cccc(F)c2)c(C)c1 (stereo not drawn),-0.22% (inactive)

row,Structure (SMILES),inhibition
1,C/C(=N/NC(=S)Nc1ccccc1)c1ccc2c(c1)OCO2,0.83% (inactive)
2,CC(=O)Nc1cccc(C(=O)OCC(=O)NCc2cc(C)c(O)c(C)c2)c1,2.37% (inactive)
3,CC(C)N1CCCCC(NC(=O)c2ccc3ccccc3c2)C1=O (stereo not drawn),0.26% (inactive)
4,CC(=O)Nc1cccc(-c2csc(Nc3cccc(C)n3)n2)c1,4.69% (active)
5,COC(=O)c1ccccc1Oc1c(F)c(F)nc(N2CCOCC2)c1F,0.02% (inactive)
6,CCC1CCc2c(sc(NC(C)=O)c2C#N)C1 (stereo not drawn),-0.35% (inactive)
7,CCn1c(SCC(=O)NCC2CCCO2)nc2ccccc21 (stereo not drawn),0.35% (inactive)
8,COC(=O)[C@]1(C#N)CC(=O)N(CC2CCCCC2)[C@@H]1c1ccccc1,1.2% (inactive)
9,O=C(Nc1ccc(Br)cc1)OCCN1C(=O)CCC12CCC(c1ccccc1)CC2 (stereo not drawn),0.27% (inactive)
10,Cc1cc(C(=O)NCCc2ccc(Cl)cc2)c(C)o1,5.45% (active)
11,CC(=O)Nc1cccc(C(=O)OCN2C(=O)c3ccccc3C2=O)c1,1.3% (inactive)
12,CCOc1ccc(NC(=O)N(CCC(C)C)C(C)c2ccco2)cc1 (stereo not drawn),-0.03% (inactive)
13,COC(=O)[C@]12C[C@H](CC(=O)NCCc3ccccc3OC)C(=O)N(Cc3ccco3)C1=C[C@H](C(C)C)O[C@@H]2C1CC1,-0.45% (inactive)
14,C=C(C)C1CC23C(=O)C4(C(=O)c5ccccc5)C[C@@]5(C)CCC(CC2C1(C)C)(C4=O)C35OC (stereo partly drawn),-0.55% (inactive)
15,Cc1ccsc1C(=O)NC1CCCCC1C (stereo not drawn),-0.66% (inactive)
16,Cn1c(SCC(=O)c2cccs2)nnc1-c1ccco1,0.71% (inactive)
17,CC(=O)NC1(c2ccc(F)cc2)CCN(C(=O)c2c(F)cccc2F)CC1,-0.58% (inactive)
18,O=C(NCCOc1ccccc1)c1ccccc1F,6.99% (active)
19,CN(CC(=O)Nc1ccc(F)cc1)CC(=O)N1CCCCC1,3.7% (active)
20,O=C(NCCc1ccccc1)c1ccc(NC2=NC3CS(=O)(=O)CC3S2)cc1 (stereo not drawn),-0.02% (inactive)
21,O=C(Nc1cccc(F)c1)NC1CCCCCCC1,4.46% (active)
22,COc1ccc(C(=O)OCCN2CCN(C3CN(Cc4cn(Cc5ccccc5F)nn4)S(=O)(=O)C3)CC2)cc1OC (stereo not drawn),-2.65% (inactive)
